In all, about 52,000 compounds went through this assay and about 4,300 (8.3%) were called active. The entries come from a sample that favours actives as a whole. Values without a mark were called inactive. Rule as the data show it: active = survival mostly below about 52% (no sharp cut-off); inactive = mostly above about 56%.

This assay has as its system DeltatarO mutant. As to the kind of experiment: growth inhibition of S. aureus wild type versus tarO mutant, primary screen, teichoic acid synthesis inhibitors, RN4220, OD600 (AID 463173). The conditions noted are these: OD600, 18 h, stronger effect = lower value, screened at 18.75 µg/mL (by protocol).
For `CCOC(=O)N1CCN(Cc2nc3cc(NC(=O)c4ccc([N+](=O)[O-])cc4)ccc3n2C(C)C)CC1`, the survival was 75%. Then `COc1cc(OC)c(Nc2nc3ccccc3nc2-n2nc(C)cc2C)cc1Cl`, with 97%; and `COc1ccc(C(=O)NCCn2cc(SCc3cccc(F)c3)c3ccccc32)cc1OC`, with 52%; and `CCc1ccc(CNC(=O)c2cc3c(s2)-c2ccccc2OC3)cc1`, with 61%. Then `Cc1cc(C)cc(NC(=O)C(=O)NCC(c2cccnc2)N2CCc3ccccc32)c1` (stereo not given), with 43% (active).

Take `Cc1noc(Cn2c(=O)c3cc4c(cc3n(CC(=O)Nc3cccc(Cl)c3)c2=O)OCO4)n1`: the survival was 122%. The figure for `COc1ccccc1N1CCN(C(=O)c2cc3c(=O)n(Cc4cccs4)ccc3nc2C)CC1` is 74%. The figure for `O=C(NCCCc1nc2ccccc2n1Cc1ccc(Cl)cc1)c1ccco1` is 105%. The figure for `CCOC(=O)c1ccc(NC(=O)C(C)N(c2ccc(OCC)cc2)S(C)(=O)=O)cc1` (stereo not given) is 62%; for `Cc1ccc(Cn2cc(CCC(=O)NCc3ccccc3F)c3ccccc32)cc1` it is 77%; for `Cc1cccc(OCc2cc(=O)n3c4c(sc3n2)CCCC4)c1C` it is 131%. Turning to `Nc1cc(=O)[nH]c(=S)n1-c1ccccc1`, the survival was 99%. Then `COc1ccc(NC(=O)c2cccn2-c2nnc(N3CCCCC3)s2)c(OC)c1`, with 98%; and `CCCOc1ccc(CNC(=O)C2CCN(c3nc4ccccc4nc3C(F)(F)F)CC2)cc1`, with 75%; and `O=S(=O)(Nc1c(F)cccc1F)c1ccc2c(c1)OCCO2`, with 63%. Then `Cc1c(C(=O)NCc2ccc(Cl)cc2)sc2nc3n(c(=O)c12)CCCCC3`, with 51% (active). Then `Cc1cc(Br)ccc1NC(=O)C(Cc1ccccc1)NS(=O)(=O)c1ccc(Br)s1` (stereo not given), with 114%; and `Cc1ccc(CN2C(=O)c3ccccc3Sc3ccc(C(=O)NCCCN4CCOCC4)cc32)cc1`, with 126%; and `CCOC(=O)c1cnc2c(C)cc(C)cc2c1NCCc1ccc(OC)c(OC)c1`, with 66%.

Turning to `COc1ccc(N2CCN(C(=O)CCc3c(C)nc4cc(-c5ccc(Cl)cc5)nn4c3C)CC2)cc1`, the survival was 116%. Take `Cc1ccc(C)c(NC(=O)CN(C)S(=O)(=O)c2cccc3cccnc23)c1`: the survival is 85%. Take `CC(=O)Nc1ccc(OC(=O)c2ccco2)cc1`: the survival is 71%. Then `Cc1ccc(CNc2ncnc3c2cnn3-c2ccc(C)cc2C)cc1`, with 77%; and `CCc1nn2c(=O)cc(COC(=O)Cc3ccccc3)nc2s1`, with 72%; and `Cc1cccc(CSc2ncccc2C(=O)O)c1`, with 47% (active). With `Cc1cccc(C)c1-n1ncc(C(=O)Nc2ccc3c(c2)OCO3)c1C1CCN(C(=O)OC(C)(C)C)CC1`, the survival is 100%. Then `CCOC(=O)c1cc2c(=O)n3ccccc3nc2n(CC2CCCO2)c1=NC(=O)c1ccccc1C` (stereo not given), with 43% (active); and `CCOc1cc(CNC(=O)C2COc3ccccc3C2)cc(OCC)c1OCC` (stereo not given), with 69%. The figure for `Cc1cn2c(=O)cc(COC(=O)c3cccc(NC(=O)C(C)Oc4ccccc4)c3)nc2s1` (stereo not given) is 95%; for `CCc1ccccc1NC(=O)Cn1c(=O)n(Cc2ccccc2)c(=O)c2c(C)c(C(=O)N(C)C)sc21` it is 67%.

Turning to `N#CC1(Nc2ccccc2Cl)C(=O)Nc2ccccc21` (stereo not given), the survival is 69%.

Consider `COc1ccc(CNC(=O)C(C)Sc2nc(-c3ccccc3)cc(C(F)(F)F)n2)cc1` (stereo not given), for which the survival was 165%. The figure for `CCN(CC)c1cc(C)c2cc(NC(=O)c3cccc(OC)c3)ccc2n1` is 40%; for `CSc1ccc(CCNC(=O)Cn2nc(C)n3c(cc4sccc43)c2=O)cc1` it is 88%. Then `COc1cccc(-c2ccc(-c3noc(-c4ccccc4Br)n3)c(OC)n2)c1`, with 37%; and `O=C(CCCn1c(=O)c2ccccc2n(Cc2cccc(F)c2)c1=O)NCc1ccccc1Cl`, with 74%. Then `COc1ccc(Cl)cc1NC(=O)CCc1nc(-c2ccccc2F)no1`, with 20% (active); and `COc1ccc(CCNC(=O)c2ccc3c(c2)sc2nc(-c4ccccc4)cn23)cc1OC`, with 47% (active); and `Cc1ccc(CN2CCN(C3CCN(S(=O)(=O)N(C)C)CC3)C(=O)C2=O)cc1`, with 82%. `CCOC(=O)c1c(-c2ccc(C)cc2)csc1NC(=O)c1cc(-c2ccc(OC)cc2)on1`: the survival is 49%. For `CCCSc1ncc(Cl)c(C(=O)Nc2ccc(S(=O)(=O)Nc3ncccn3)cc2)n1`, the survival was 67%. As for `COc1ccc(C2C(C(=O)Nc3cccnc3)=C(C)Nc3nc(-c4ccc(OC)c(OC)c4)nn32)cc1` (stereo not given), the survival is 150%. The figure for `CCOc1ccc(NCc2nc3ccccc3n2CCOc2ccc(C)cc2)cc1` is 1% (active).

For the compound `COc1ccc(OC)c(CNC(=O)c2ccc(Sc3ccc(Cl)cc3)c(NC(C)=O)c2)c1`, the survival was 83%. The figure for `N#Cc1ccccc1NC(=O)CNCC1CCCO1` (stereo not given) is 76%. Then `Cc1ccc2nc(/C(C#N)=C/c3ccc(-c4ccc(C(=O)OC(C)C)cc4)o3)[nH]c2c1`, with 36% (active); and `COc1ccc(C2C=C(c3ccc(C)cc3)Nc3c(C(=O)Nc4ccccc4)cnn32)cc1` (stereo not given), with 53% (active). Then `Cc1ccc(-c2nc3c(c(SCC(=O)N(C)c4ccccc4)n2)Cc2c(CO)cnc(C)c2O3)cc1`, with 64%. On to `CCOc1ccc(NS(=O)(=O)c2ccc(NC(=O)N3CCCC3)cc2)cc1`, for which the survival is 101%. `CC(Nc1ncnc2c1cnn2-c1cccc(Cl)c1)c1ccccc1` (stereo not given): the survival was 124%. The figure for `COc1ccc2[nH]c3c(c2c1)CCN(C(=O)c1cccc(Cl)c1)C3c1ccc(F)cc1` (stereo not given) is 77%.

`Cc1ccc(-c2nn(CCC(=O)Nc3ccc(Cl)c(Cl)c3)c(=O)c3ccccc23)cc1`: the survival is 53%. The figure for `COc1cccc(CNC(=O)c2c(C)nn(-c3cccc(C)c3)c2-n2cccc2)c1` is 81%; for `CCc1ccc(NC(=O)CCc2c(C)nc3nc(-c4cc(OC)cc(OC)c4)nn3c2C)cc1` it is 111%. The figure for `O=C(NC1CSCC1=O)c1ccccc1` (stereo not given) is 69%; for `CCOc1ccc(C(=O)NCc2ccc3c(c2)CCN3C(=O)c2ccc(Cl)cc2)cc1` it is 91%; for `COc1ccc(OC)c(-c2cc(C(=O)Nc3cnn(Cc4ccc(Cl)cc4Cl)c3)no2)c1` it is 64%. The figure for `Cc1ccc(C)c(N2CCN(C(c3ccccc3)c3nnc(-c4ccccc4)o3)CC2)c1` (stereo not given) is -5% (active); for `O=C(NC1CCCCC1)C(c1cccs1)N(Cc1ccco1)C(=O)C1COc2ccccc2O1` (stereo not given) it is 96%; for `C=CCN1C(=O)C2C(C(=O)NC3CCCCC3C)C3(C)C=CC2(O3)C1C(=O)NC(C)(C)C` (stereo not given) it is 65%. For the compound `Cc1cc(C)cc(Nc2cc(C(=O)NC3CCCCC3)c3ccccc3n2)c1`, the survival is 116%. Then `Cc1ccc(C)c(CN2CCC(CNC(=O)Cn3ncc4c([nH]c5ccccc54)c3=O)CC2)c1`, with 70%; and `CCOc1ccc(Nc2c(S(=O)(=O)c3ccc(Cl)cc3)cnc3ccc(OCC)cc23)cc1`, with 66%; and `CC(=O)c1cccc(Nc2ncnc3c2cnn3C)c1`, with 67%. On to `CCN(C(=O)c1cc2c(=O)n(CC)c3ccccc3c2s1)c1cccc(C(F)(F)F)c1`, for which the survival was 72%. Then `CCOC(=O)Cc1c(C)nc2c(-c3ccc(OC)c(OC)c3)c(C)nn2c1C`, with 82%. The figure for `O=C(Cn1c(SCCOc2ccc(Cl)cc2)nc2ccccc21)N1CCCCC1` is 50%; for `COC(=O)c1cc(S(=O)(=O)N2CCN(c3cc(Cl)ccc3C)CC2)c[nH]1` it is 12% (active). The figure for `COc1ccc(CCNc2oc(/C=C/c3ccc(OC)c(OC)c3)nc2C#N)cc1` is 90%. With `Cc1ccc(Cn2c(=O)n(CCCCC(=O)NCc3ccccc3Cl)c(=O)c3ccccc32)cc1`, the survival is 102%.

For the compound `Cc1ccccc1Cc1c(C)nc2nc(SCC(=O)NC(C)c3ccccc3)nn2c1C` (stereo not given), the survival was 57% (active). `Cc1ccccc1CNC(=O)Cn1nc(C)c2nn(-c3ccc(Cl)cc3)c(C)c2c1=O`: the survival was 37% (active). Then `CCn1cc(C(=O)NCCCOC)c(=O)c2cc(S(=O)(=O)N3CCc4ccccc4C3)ccc21`, with 92%; and `COc1cccc2cc(-c3nc(Nc4cccc(C)c4)sc3C)c(=O)oc12`, with 98%. The figure for `CCOC(=O)N1CCN(C(=O)c2ccc3c(c2)N(Cc2ccccc2F)C(=O)c2ccccc2S3(=O)=O)CC1` is 72%; for `CCc1nnc2n1N(C(C)=O)C(c1ccc(C(C)(C)C)cc1)=C(C(C)=O)S2` it is 96%. As to `Cc1ccc(C(=O)N(Cc2sccc2C)C2CCS(=O)(=O)C2)cc1` (stereo not given), the survival is 76%. The figure for `CCSc1nnc(CNc2ccc(F)cc2)n1CC1CCCO1` (stereo not given) is 91%; for `COc1cccc(CNC(=O)CCS(=O)(=O)c2ccc3c(c2)CC(C)N3C(=O)C2CC2)c1` (stereo not given) it is 20% (active).

As for `CCc1ccccc1NC(=O)Cn1c(SCc2ccc(F)cc2)nc2ccncc21`, the survival was 36% (active). In the case of `Cc1oc2ncn(CC(C)C)c(=O)c2c1C(=O)Nc1ccc(Cl)cn1`, the survival is 86%. The figure for `CC1CCCN(CNC(=O)c2ccccc2)C1` (stereo not given) is 92%; for `Cc1ccccc1-c1ccnc2[nH]n(-c3ccccc3)c(=O)c12` it is 47% (active); for `O=C(CCCCn1c(=O)c2ccccc2n(Cc2ccc(F)cc2Cl)c1=O)NCCc1ccc(Cl)cc1` it is 72%. Turning to `Cc1cccc2nc(-c3ccc(N(C)C)cc3)c(Nc3ccc4c(c3)OCO4)n12`, the survival was 102%. Then `COc1ccc(N(C)C(=O)c2cc3c(s2)-c2ccccc2OC3)cc1`, with -2% (active). Regarding `O=C(NCc1ccccc1)C(=O)NCC(c1cccnc1)N1CCN(c2ccccc2)CC1` (stereo not given), the survival is 45% (active). With `CC(=O)Nc1ccc(C(=O)CSc2nnc3scc(-c4ccccc4)n23)cc1`, the survival is 89%.

Regarding `COc1ccc(OC)c(NC(=O)c2cc(S(=O)(=O)NCCc3ccc(Cl)cc3)ccc2F)c1`, the survival is 70%. Then `Cc1ccc(-c2nc(-c3cc4cccc(OCc5ccccc5F)c4oc3=O)no2)cc1`, with 60%; and `O=S1(=O)c2ccccc2-c2cc(Br)ccc21`, with 79%. The figure for `CCOc1ccc(NC(=O)CC2C(=O)N(c3ccccc3)C(=O)N2Cc2cccc(OC)c2)cc1` (stereo not given) is 102%. The figure for `COc1cccc(CNC(=O)Cn2c(C)c3cnn(-c4ccccc4)c(=O)c3c2C)c1` is 94%; for `NC(=O)N/N=C/c1ccc(-c2ccc(Cl)cc2)o1` it is 87%; for `COc1ccc(Oc2ncnc3c2oc2ccccc23)cc1` it is 55%.

(Values after PubChem BioAssay AID463173 (ICCB-Longwood Screening Facility, Harvard Medical School, 2010).)
